CHX counter – affects cycloheximide protein synthesis inhibition readout, counter-screen. actives 12% (n = 300,000). max response, %. cell reporter, cycloheximide protein synthesis inhibition counterscreen. AID 2314; in the data active = max response mostly above about 13%, no sharp cut-off; inactive = mostly below about 14%; also: read at 38.3 µM for the half of the compounds with a filed dose; 0% is about no effect
Marburg entry inh – Marburg virus entry inhibition; actives 1.8% (n = 300,000); Marburg virus pseudotyped entry inhibition, cell reporter; Potency, µM (top dose mostly 37.8 µM), inactives show at the top dose activity change, negative = inhibition, most hits filed as inhibitors; calls by dose curve; tested in HEK293 cells; also: potency is read from the fitted curve at half-maximal effect; % is scaled to controls: 0 for no effect and ±100 for the full control effect
Pf growth 48h – inhibits P. falciparum growth in the first generation, 48 h; P. falciparum luciferase growth in erythrocytes, 48 h; Potency, µM (series often up to 28.7 µM), without a hit: at the highest dose activity change, negative = inhibition, hits mostly inhibitors; actives 5.9% (n = 310,000); AID 504832; also: potency is read from the fitted curve at half-maximal effect; % is scaled to controls: 0 for no effect and ±100 for the full control effect
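First compound was added to culture medium, then infected red cells at 0.1% parasitemia and 2% hematocrit (final). After incubation at 37 C under 5% CO2, luciferase detection reagent was dispensed and light output recorded.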
Pf growth 96h – P. falciparum growth inhibition at 96 hours; P. falciparum luciferase reporter growth, 96 h; Potency, µM (series often up to 28.7 µM), for inactives: top-dose activity change, negative = inhibition, most hits filed as inhibitors; actives 6.9% (n = 320,000); AID 504834; also: potency is read from the fitted curve at half-maximal effect; % is scaled to controls: 0 for no effect and ±100 for the full control effect
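Erythrocytes infected with luciferase-expressing P. falciparum were dispensed at 2% hematocrit and 0.05% parasitemia (final), then incubated with compounds 96 hours at 37 C in 5% CO2. Luminescence after detection reagent addition reported growth.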
Lassa entry inh – inhibitors of Lassa virus binding or cell entry | Lassa virus pseudotype entry inhibition, cell reporter | Potency, µM (doses to about 37.9 µM), inactives show top-dose activity change, negative = inhibition, usual class: inhibitors | actives 1.2% (n = 300,000) | AID 540256; calls by dose curve; tested in HEK293 cells; also: potency is read from the fitted curve at half-maximal effect; % is scaled to controls: 0 for no effect and ±100 for the full control effect; nearly all actives have a fitted effect of over 50% in size
Shiga toxin inh – inhibitors of Shiga toxin in Vero cells; Vero cells, Shiga toxin protein synthesis inhibition reporter; inhibition, % at 38.7 µM; actives 9.2% (n = 290,000); in the data active = inhibition mostly above about 28%, no sharp cut-off; inactive = mostly below about 43%; also: 0% is about no effect
* hit, by the source's call; u = inconclusive; x = not tested or not shown; [ ] = another dose, or the depositor's remark. The list is not random: actives were taken first. Their share in the collection is about 19%. Unless noted, calls follow the shape of the dose curve; as a rule, active = well fitted inhibition curve with a large enough effect; inconclusive = small, poorly fitted or top-dose-only effect, or another doubt; inactive = no such curve, though single readings can be large or run the other way.

SMILES	CHX counter	Marburg entry inh	Pf growth 48h	Pf growth 96h	Lassa entry inh	Shiga toxin inh
Cc1ccccc1-c1nc(-c2ccccn2)no1	-1	u	182%	u	1.3µM*	5
c1ccc(CSc2nc3ncccc3[nH]2)cc1	x	x	x	x	2%[46.1 µM]	x
O=C(NCCc1ccccc1)c1cc(S(=O)(=O)N2CCCCC2)c[nH]1	x	x	x	x	-24%[46.1 µM]	x
COc1ccc(CC(=O)N/N=C(/C)CC(=O)N(C)c2ccccc2)cc1	8	21%[46.1 µM]	13%	56%	-3%	35
c1ccc(-n2cnc3cc(NCc4ccco4)ccc32)cc1	35*	-2%[46.1 µM]	20%	11%	u	63*
CC(C)c1ccc(C(O)c2cnc(C(C)C)n2C)cc1 (stereo not drawn)	36*	x	u	-24%	x	47*
CNC(=O)CCn1nc(-c2ccccc2)c2ccccc2c1=O	-1	3%	27%	15µM*	-6%	17
O=C(NCCC1CCCC1)C1CCC(=O)N(CCCN2CCCC2=O)C1 (stereo not drawn)	-2	x	-7%	u	x	-6
Cn1nccc1C(=O)Nc1ccc2c(c1)OCO2	28*	x	129%	14%	x	107*
CCN(CC)CCN1C(=O)C(=O)/C(=C(/O)c2c(C)[nH]c(C(=O)OC)c2C)C1c1ccccc1OC (stereo not drawn)	-3	20%	13%	u	-1%	-2
O=C(CSc1ncnc2ccccc12)c1ccc2c(c1)OCCO2	46*	u	129%	52%	-29%	185*
CCOC(=O)c1c(C)c(C(=O)Nc2ccc3c(c2)OCCO3)c(C)n1C	22*	u	u	40%	2%	55*
O=C(Nc1ccc(Cl)cc1C(=O)c1ccccc1)c1ccccc1	-5	-29%[46.1 µM]	13%	0%	-2%	-14
O=C1C(Cl)=C(N2CCCCCC2)C(=O)N1c1ccc(Br)cc1	3	x	-29%	u	x	22
CCN(CC)S(=O)(=O)c1ccc(N2CCCCC2)c(NC(=O)c2ccncc2)c1	12	-30%[46.1 µM]	u	u	u	35*
CN(C)C(=O)NC(NC(=S)Nc1ccccc1)C(Cl)(Cl)Cl (stereo not drawn)	20	x	u	6%	x	1
Cc1ccc(NC(=O)c2ccc3nc(N4CCOCC4)sc3c2)c(Cl)c1	16*	x	44%	-11%	x	4
Cc1ccc2c(c1)c1nnc(SCC(=O)N3CCCc4ccccc43)nc1n2CC(=O)O	32*	-11%[46.1 µM]	-28%	21%	4%	76*
CC1=CC(C)(C)N(C(=O)c2ccccc2)c2ccccc21	-2	5%	x	10%	6%	-11
Cc1ccc(C(=O)c2cn(Cc3cc(C)ccc3C)c3nc(C)ccc3c2=O)cc1	x	7.1µM*	x	x	u	x
CCCCOC(=O)Nc1ccc(C(C)C)cc1	40*	-24%	246%	74%	u	86*
O=C(O)c1cccc(Cn2c(Cl)c(/C=N/Nc3ccccc3)sc2=O)c1	8	u	u	u	-29%[46.1 µM]	49
Cc1c(OCC(=O)N2CCC(C(=O)O)CC2)ccc2c3c(c(=O)oc12)CCC3	1	x	40%	61%	x	-4
COc1cc(SC)ccc1C(=O)NCCc1ccccc1	49*	u	133%	55%	u	74*
O=C1CN(CC(=O)Nc2ccc(Cl)cc2)CCN1	-4	14%	x	-4%	9%	-13
SMILES	CHX counter	Marburg entry inh	Pf growth 48h	Pf growth 96h	Lassa entry inh	Shiga toxin inh
NC(=O)c1cc([N+](=O)[O-])c(Cl)cc1NCc1ccncc1	x	x	u	42%	x	x
COc1ccc(OCC(=O)Nc2ccc(-c3nc4cc(C)c(C)cc4o3)cc2)cc1	51*	x	x	x	1%[46.1 µM]	98*
O=C(CCOc1ccccc1)Nc1ccnn1C1CCN(CCc2ccccc2)CC1	-7	x	-21%	13µM*	x	-8
COc1ccccc1C(CNC(=O)c1ccc(C)c(S(=O)(=O)N2CCCCC2)c1)N1CCCC1 (stereo not drawn)	x	u	u	10µM*	21%	x
CN(Cc1nc2ccccc2c(=O)[nH]1)C(=O)c1cccc(S(=O)(=O)N2CCCC2)c1	x	x	21%	-4%	x	x
CC(/C=C/c1ccc2c(c1)OCO2)=N\NC(=O)c1cccc([N+](=O)[O-])c1	20*	-8%	x	u	-15%	35
C=CCNC(=S)NNC(=O)COc1ccc2cc(Br)ccc2c1	44*	25%[46.1 µM]	68%	u	18%	101*
COc1cc(CC(=O)NCCc2ccc(OCc3ccccc3)cc2)c([N+](=O)[O-])cc1OC	49*	1%	4%	x	1%	55
CCc1nnc(NC(=O)CSc2nnc(CCc3nc4ccccc4[nH]3)n2C)s1	-1	u	x	x	1%	-7
COc1cccc(C(=O)NCCOc2cc(C)cc(C)c2)c1	4	-7%	12%	u	7%	8
O=C(NNC(=O)c1cccnc1)Nc1ccc([N+](=O)[O-])cc1	8	14%	6%	-28%	u	-4
COCCNC(=O)c1ccc(C)c(S(=O)(=O)Nc2ccc(C)cc2)c1	8	-1%	-20%	x	1%	14
CCOC(=O)Nc1cc(Br)c2c(c1)OCCO2	34*	1%	43%	u	-4%	41
CCN(CC)CCCN(CC(=O)N(C)Cc1ccccc1)C(=O)c1ccc([N+](=O)[O-])cc1	-3	x	u	u	x	-12
Nc1ccccc1SCC(=O)N1CCc2ccccc21	41*	u	63%	u	14%	67
Cc1c(-c2ccc(Br)cc2)nc2ccccn12	29*	u	209%	164%	u	49*
CCN1CCN(C(=O)c2cc3c(=O)n4ccccc4nc3s2)CC1	10	9%[46.1 µM]	86%	u	18%[46.1 µM]	17
Cc1ccc(C)c(S(=O)(=O)NCc2ccc(C(=O)N3CC(C)OC(C)C3)cc2)c1 (stereo not drawn)	-7	-9%[46.1 µM]	-9%	u	-6%	-5
CC(C)(C)C(=O)OC/C(N)=N/OC(=O)c1ccc(Cl)c(Cl)c1	20*	x	u	u	x	29
Cc1ccc(-n2ncc3c(=O)[nH]c(SCC(=O)N4CCOCC4)nc32)cc1	-1	-19%	-8%	119%	u	-6

Assay outcomes from PubChem.
